Rows were chosen to be rich in hits. Some 1.9% of all compounds tested hit in one or more screens of this group.
HSF-1 act: increases HSF-1 driven luciferase reporter signal; NIH3T3-HGL HSF-1 luciferase reporter, MG132, 8 h; 100% = twice DMSO control signal; activation, % at 9 µM; 300,000 compounds, 1.7% hits; AID 504408;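 active = mean replicate activation of at least 50% with a set share of replicates each reaching 50%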;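 note: 0% = median of the neutral control wells and 100% = twice that signal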
zVAD death inh: blocks zVAD induced death of L929 cells; L929 zVAD necroptosis rescue, ATP luminescence, 24 h; with zVAD 60 µM; viability rescue, % at 10 µM; 220,000 compounds, 0.38% hits; AID 1377;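 active = activation, scaled between plate controls, above about 75%, limit read from the data; inactive = activation under that limit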;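 note: 0% = zVAD with DMSO and 100% = DMSO alone without zVAD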
Hsp70 act: Hsp70 transcriptional activation, primary screen; HeLa Hsp70 promoter luciferase reporter, luminescence; scaled: vehicle 0, proteasome-inhibitor control 100%; activation, % at 10 µM; 200,000 compounds, 0.04% hits;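 active = activation above the mean across all tested compounds plus 3 SD, cutoff set per campaign, cut at about 5.5% in these data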;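 note: 100% = MG132 at 30 µM as the positive control and 0% = DMSO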
TNF death inh: TNF-alpha cell death inhibition in Jurkat FADD-/- cells; Jurkat FADD-/- TNF necroptosis rescue, ATP luminescence, 24 h; 0 = TNF only, 100 = no-TNF cells; activation (protection from cell death), % at 10 µM; 220,000 compounds, 0.068% hits; AID 463075;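 active = activation, meaning protection from cell death, of at least 50% relative to plate controls; inactive = activation below 50%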;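 note: necroptosis triggered by 40 ng/mL TNF-alpha added together with compound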
zVAD necrop conf: confirmed blocker of zVAD induced death in L929 cells | activation (protection from necroptosis), % at 10 µM | shares compounds with zVAD death inh | 760 compounds, 16% hits | L929 zVAD-induced necroptosis rescue, ATP luminescence, 24 h;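 active = mean protection from necroptosis of at least 50% over duplicate tests; inactive = mean protection below 50%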;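 note: 0% = cells with zVAD alone and 100% = vehicle cells without zVAD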
* = called active by the depositor; u = inconclusive; x = no result shown.

SMILES	HSF-1 act	zVAD death inh	Hsp70 act	TNF death inh	zVAD necrop conf
FC(F)(F)c1cnc2c(c1)Nc1ccccc1S2	6	98*	0	33	58*
COc1ccc(-n2cnc3cc(NS(=O)(=O)c4ccc(C)cc4)ccc32)cc1	x	85*	0	38	41
C=CCn1c(SCc2ccc(C(=O)Nc3nccs3)cc2)nnc1-c1ccc(C)c(Cl)c1	39	103*	0	9	60*
O=C(Nc1cccc(-c2nc3ccccc3o2)c1)c1cccnc1	23	1	0	1	x
CCOC(=O)C1(CCCc2ccccc2)CCN(S(=O)(=O)N(C)C)CC1	4	x	x	x	x
O=c1/c(=C\c2ccc(F)cc2)sc2n1CCCN=2	u	76*	0	-1	0
Cn1c(=O)c(=O)n(C)c2cc([N+](=O)[O-])c(N3CCOCC3)cc21	5	x	x	x	x

Screening results deposited in PubChem BioAssay by several laboratories.
